Hits are enriched below; roughly 3% of the tested compounds scored in any of these assays.
esBAF inh: SWI/SNF esBAF complex inhibition | mouse ES cells, Bmi1-luciferase knock-in reporter, 24 h; 100% = twice the neutral-well signal | reporter increase, % at 12.5 µM | actives 2% (n = 350,000) | AID 602393; in the data active = activation above about 40%; inconclusive = no clear call, values can overlap the other calls;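 also: a rise in the Bmi1 reporter signal indicates esBAF inhibition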
Wnt bcat act: Wnt/beta-catenin pathway activation. actives 1.2% (n = 300,000). Wnt/beta-catenin reporter cell assay, activator, plate reader. activation, % at 9.35 µM; in the data active = activation above about 30%, passing the limit was not always enough; inconclusive = no clear call, values can overlap the other calls
Statin myotox sup: suppression of simvastatin myotoxicity; rescue of ATP level, % at 7.49 µM; actives 0.78% (n = 330,000); C2C12 myotubes + simvastatin, ATP luminescence, 48 h; scaled: DMSO 0, geranylgeraniol control 100;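 active = mean ATP rescue above about 67%, or every replicate alone reaching that limit, limit read from the data, passing the limit was not always enough; inconclusive = no clear call, values can overlap the other calls; inactive = mean under the limit and some replicate under it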;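 also: myotubes were challenged with 10 µM simvastatin during compound exposure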
MITF act: activators of MITF-driven TRPM1 promoter activity in SK-MEL-5 cells; SK-MEL-5 TRPM1-promoter luciferase, 24 h; % of positive control, neutral wells = 0; actives 0.75% (n = 300,000); activation, % at 12.5 µM;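 active = mean activation of at least 80% with every replicate also reaching 80%; inconclusive = mean reaches 80% but some replicate falls short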
Numbers stand for hits; - = inactive; ? = inconclusive; . = no result given.

SMILES | esBAF inh | Wnt bcat act | Statin myotox sup | MITF act
COc1ccc(S(=O)(=O)Nc2cccc3c2O[C@@H](CN(C)Cc2ccccc2)[C@H](C)CN([C@H](C)CO)C3=O)cc1 | - | . | - | .
CCC(=O)N1C[C@H](C)[C@H](OC)CN(C)C(=O)c2cc(NC(=O)c3ccccc3)ccc2OC[C@H]1C | - | . | - | .
O=C(COc1ccc2ccccc2c1)NNC(=O)Cc1cccc2ccccc12 | - | - | 114 | -
O=C(C[C@H]1C[C@H]2c3cc(NC(=O)Nc4ccc(C(F)(F)F)cc4)ccc3O[C@H]2[C@H](CO)O1)NC1CCCCC1 | - | . | - | .
CCOC(=O)c1cc(=O)n(Cc2ccccc2C)c2ccccc12 | - | - | 103 | -
CO[C@@H]1CN(C)C(=O)c2cc(NC(=O)C3CC3)ccc2OC[C@H](C)N(Cc2cccnc2)C[C@@H]1C | - | . | - | .
CCCSc1nnc(-c2c[nH]c3ccccc23)n1C | 44 | - | - | -
C[C@@H]1CN([C@@H](C)CO)C(=O)Cc2cc(NC(=O)CCCCCC(=O)Nc3ccccc3N)ccc2O[C@@H]1CN(C)Cc1ccc(Cl)c(Cl)c1 | - | . | - | .
COc1ccc(NC(=S)N/C(=N/CS(=O)(=O)c2ccccc2)c2ccccc2)cc1 | - | 37 | - | -
C[C@@H]1CCCCO[C@@H](CN(C)S(=O)(=O)c2cccs2)[C@H](C)CN([C@H](C)CO)C(=O)c2cc(NC(=O)Nc3ccc(C(F)(F)F)cc3)ccc2O1 | - | . | - | .
O=C(Nc1ccccc1Cl)O/N=C/c1ccc(F)cc1 | . | - | . | -
CCCN1C[C@H](C)[C@@H](OC)CN(C)C(=O)c2cc(NC(=O)CC)ccc2OC[C@H]1C | - | . | - | .
COc1cccc(/C=N/N2CCN(c3ccccc3OC)CC2)c1 | ? | . | - | 107.6
O=C(c1ccc(-c2ccc(Cl)cc2Cl)o1)N1CCOCC1 | 56 | 54 | - | 147
Brc1ccc(-c2cn3ccccc3n2)cc1 | - | 49 | - | -
COc1ccc(CC(=O)Nc2ccc(-c3cn4ccc(C)cc4n3)cc2)cc1 | 58 | . | - | -
CCOC(=O)c1sc(NC(=O)c2ccc(=O)[nH]c2)nc1C | - | - | - | -
C[C@H]1CN([C@@H](C)CO)S(=O)(=O)c2ccc(-c3cncnc3)cc2O[C@@H]1CN(C)Cc1cccnc1 | - | . | - | .
CCCNC(=O)C(=O)c1cccn1-c1ccsc1C(=O)OC | - | - | 119 | -
CC(=O)C(C)Oc1ccc2c3c(c(=O)oc2c1C)CCCC3 (stereo unspecified) | 58 | - | - | -
CC(=Nc1cccc(C)c1)c1sc2ccccc2c1O | 52.3 | . | - | -
Cc1c(C)c2ccc(OCC(=O)N(C)C)c(C)c2oc1=O | - | . | 98 | -
CSc1ccccc1OCc1cc(C(=O)N2CCSCC2)no1 | 69.5 | - | - | 133.5
C[C@H]1CN([C@@H](C)CO)C(=O)Cc2cc(NC(=O)C3CC3)ccc2O[C@H]1CN(C)C(=O)Nc1cccc2ccccc12 | - | . | - | .
Cn1c(=N)n(CC(=O)c2cccs2)c2ccccc21 | 44 | - | - | -
SMILES | esBAF inh | Wnt bcat act | Statin myotox sup | MITF act
CCOC(=O)/C(C#N)=C(C)/C=C1\Sc2ccccc2N1CC | 67 | - | - | -
CO[C@H]1CN(C)C(=O)c2ccc(NC(=O)Cc3ccccc3)cc2OC[C@@H](C)NC[C@@H]1C | - | . | - | .
Cc1c(C(=O)Nc2ccc(Br)cc2)cnn1C | . | 40.1 | . | -
O=C(COc1ccccc1)n1nc(-c2ccc(Cl)cc2)nc1NCc1ccco1 | 66 | . | - | .
O=C(CCCC(=O)c1ccccc1)NCCc1ccccc1 | - | - | - | -
CCOC(=O)C1CCCN(C(=O)CSc2nc(C)cc(C)n2)C1 (stereo unspecified) | - | - | - | -
CC(=O)N(C)C[C@@H]1Oc2cc(C#Cc3ccccn3)ccc2S(=O)(=O)N([C@H](C)CO)C[C@H]1C | - | . | - | .
O=C(Nc1ccc(N2CCN(C(=O)c3ccco3)CC2)cc1)c1cccc(F)c1 | 53.6 | - | - | .
O=C(c1ccco1)N1CCN(Cc2ccc(Cl)cc2)CC1 | - | - | - | -
CC(C)NC(=O)N(C)C[C@H]1Oc2ncc(C#CCc3ccccc3)cc2C(=O)N([C@@H](C)CO)C[C@@H]1C | - | . | - | .
O=C(C[C@H]1C[C@@H]2c3cc(NC(=O)C4CCC4)ccc3O[C@@H]2[C@@H](CO)O1)NCc1cccc(F)c1 | - | . | - | .
O=C(N/N=C/c1cc(Br)c(O)c(Br)c1O)c1ccc2c(c1)OCCO2 | 43 | - | - | -
CC(C)OC(=O)/C(=C\c1ccc2c(c1)c1ccccc1n2C)NC(=O)c1ccccc1 | 76 | . | - | -
O=C(NCc1cccs1)Nc1ccc2c(c1)OCO2 | 63 | . | - | .
C=CCSc1nc(=O)n2ccccc2n1 | - | - | 100 | -
CCCCNC(=O)c1ccc(NC(=O)C2CCCO2)cc1 (stereo unspecified) | - | - | - | -
COc1ccc(NC(=O)N(C)C[C@H]2Oc3c(NS(=O)(=O)c4cn(C)cn4)cccc3C(=O)N([C@@H](C)CO)C[C@H]2C)cc1 | - | . | . | .
C[C@H](CO)N1C[C@H](C)[C@H](CN(C)C(=O)Nc2ccc3c(c2)OCO3)OCCCC[C@H](C)Oc2ccc(NC(=O)c3ccccc3)cc2C1=O | - | . | . | .
O=C(NNC(=S)Nc1ccccc1Cl)c1ccccc1Cl | 53 | - | - | -
CCn1c(N)c(C(=O)N2CCOCC2)sc1=S | - | - | 128.7 | -
COc1ccc(S(=O)(=O)Nc2ccc3c(c2)C(=O)N([C@@H](C)CO)C[C@@H](C)[C@H](CN(C)C(=O)c2ccccc2)OCCCC[C@H](C)O3)cc1 | - | . | - | .
CCOC(=O)Cc1ccc2sc(-c3ccccc3)nc2c1 | 69.3 | . | - | -
COc1ccccc1NC(=O)N1CCN(c2cccc(C(F)(F)F)c2)CC1 | - | - | 123 | -
Cc1c(C(=O)Nc2ccc3c(c2)OCCO3)cnn1C | - | - | - | -
CN(C)CCn1c(COc2ccccc2)nc2ccccc21 | . | - | . | .
SMILES | esBAF inh | Wnt bcat act | Statin myotox sup | MITF act
CCCN1C[C@H](C)[C@H](OC)CN(C)C(=O)c2ccc(NC(=O)Nc3c(C)noc3C)cc2OC[C@@H]1C | - | . | - | .
C[C@@H]1CN([C@H](C)CO)S(=O)(=O)c2ccc(C3=CCCCC3)cc2O[C@@H]1CN(C)Cc1ccncc1 | - | . | - | .
Cc1oc(C(=O)O)cc1COc1ccc2c3c(c(=O)oc2c1C)CCC3 | - | - | - | .
O=C(O)CC1=C(Nc2ccccc2)C(=O)N(c2ccccc2)C1c1ccc(F)cc1 (stereo unspecified) | 78.7 | - | - | -
O=C(Cc1nc2ccccc2[nH]1)c1ccc([N+](=O)[O-])cc1 | . | 57.7 | . | -
CCOC(=O)c1ccc(S(=O)(=O)N2CCN(C3CC(=O)N(c4ccc(OC)cc4)C3=O)CC2)cc1 (stereo unspecified) | - | - | - | -
Cc1ccc(S(=O)(=O)N(C)C[C@@H]2Oc3c(NS(=O)(=O)c4cn(C)cn4)cccc3C(=O)N([C@H](C)CO)C[C@H]2C)cc1 | - | . | - | .
Cc1cccc(/C=C(\C(=O)C(=O)O)c2ccc3ccccc3n2)c1 | 50 | - | - | -
COCCNC(=O)CN(C(=O)CCC(=O)Nc1ccccn1)c1ccccc1OC | - | - | - | .
O=C(Nc1ncccc1O)c1ccc2ccccc2c1 | - | 63 | - | -
COc1ccc(S(=O)(=O)NNC(=O)c2ccccc2-n2cccc2)cc1 | - | - | 112 | -
O=C(Nc1cccc(-n2cnnn2)c1)c1ccco1 | - | - | 111 | -
Cc1cccc(NC(=O)c2ccccc2C(=O)O)c1 | - | - | 137 | -
Cc1cc(NC(=O)c2ccoc2C)ccc1Br | 88.3 | 56.8 | - | 86.1
Cc1cc(Cl)ccc1OCC(=O)N1CCCCC1 | 58 | . | - | -
CCN(CC)CC(=O)Nc1nc(-c2ccc(Cl)cc2)cs1 | - | . | - | -
